Test results reported in PubChem BioAssay AID435001 (Southern Research Specialized Biocontainment Screening …, 2010).

target: Large T antigen (Simian virus 40) (UniProt P03070); test: SV40 TAg ATPase inhibitors, biochemical, ADP-Hunter, purified TAg, synthesized compounds (AID 435001); details: ADP-Hunter fluorescence; series mostly up to 100 µM; inhibition: at the top concentration
Sequence (P03070 whole entry, looked up): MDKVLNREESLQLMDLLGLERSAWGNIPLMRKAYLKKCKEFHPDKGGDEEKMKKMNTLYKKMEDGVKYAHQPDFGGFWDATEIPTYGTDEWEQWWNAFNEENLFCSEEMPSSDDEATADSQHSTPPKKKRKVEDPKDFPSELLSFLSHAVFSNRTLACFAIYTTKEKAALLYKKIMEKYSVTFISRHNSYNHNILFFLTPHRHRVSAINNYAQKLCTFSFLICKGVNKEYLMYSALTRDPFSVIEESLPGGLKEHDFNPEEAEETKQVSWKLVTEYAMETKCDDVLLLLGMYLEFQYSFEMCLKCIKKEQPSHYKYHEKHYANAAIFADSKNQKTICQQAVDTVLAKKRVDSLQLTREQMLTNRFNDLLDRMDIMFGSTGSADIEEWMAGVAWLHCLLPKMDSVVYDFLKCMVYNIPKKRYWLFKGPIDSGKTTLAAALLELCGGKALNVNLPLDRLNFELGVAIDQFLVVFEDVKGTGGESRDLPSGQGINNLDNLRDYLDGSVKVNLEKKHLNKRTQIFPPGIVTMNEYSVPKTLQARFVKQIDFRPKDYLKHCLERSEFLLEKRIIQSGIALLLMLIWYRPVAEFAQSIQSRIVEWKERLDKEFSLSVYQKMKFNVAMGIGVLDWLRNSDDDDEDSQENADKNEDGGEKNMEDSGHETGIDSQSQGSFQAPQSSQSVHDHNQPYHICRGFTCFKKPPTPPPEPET

inhibition, inactive:
C=C(c1ccc(OC)cc1)c1ccc(OC)cc1 -6.97%
COc1ccc(C(C)(O)c2ccc(OC)cc2)cc1 -10.5%
COc1ccc(C2(c3ccc(OC)cc3)CC2)cc1 -7.64%
COc1ccc(C(C)(C)c2ccc(OC)cc2)cc1 -5.01%
